# Assay results: PubChem BioAssay (NCATS)
# Inconclusive results are not listed. A call without a number means that no potency is given here. Calls of active or inactive are those of the source. Unless noted, calls follow the shape of the dose curve; as a rule, active = well fitted curve in the direction sought with a large enough effect; inconclusive = small, poorly fitted or top-dose-only effect, or another doubt; inactive = no such curve, though single readings can be large; an effect the other way counts as inactive or inconclusive.
# Columns and labels:
# [1] = qHTS assay for measurement of the activity of small molecule inhibitors on Zika virus induced Caspase-3 activity in human iPSC derived neural progenitor cells (hNPCs) (AID 1224857); also: nearly all actives have a fitted effect of over 65% in size
# Procedure, shortened: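 Zika virus (2 FFU/cell) infection of human iPSC-derived NPCs, 6 h, following 1 h compound preincubation. Read-out: Caspase-Glo 3/7 luminescence.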
# [2] = qHTS assay to identify small molecule inhibitors of chordoma cells - UCH-1 (AID 1259355); also: nearly all actives have a fitted effect of over 55% in size
# Procedure, shortened: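 Screening used approved and investigational drugs in 15-point titration against 800 seeded cells per well. A fixed combination of auranofin with camptothecin, doxorubicin, rubitecan and topotecan followed compound addition, and growth was scored by CellTiter-Glo after 48hr.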
# [3] = qHTS assay to identify small molecule inhibitors of chordoma cells - UCH-2 (AID 1259356)
# [4] = qHTS profiling of the MIPE4 collection as inhibitors of Plasmodium falciparum (3D7) proliferation (AID 743344; call rule not given here); settings: P. falciparum 3D7 in erythrocytes, SYBR Green DNA fluorescence, 72 h; at 28.5 µM (top of the series)
# Procedure, shortened: (§1)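 Parasite DNA was quantified by SYBR Green I fluorescence (ex 485, em 535 nm) after overnight lysis in saponin/Triton buffer at room temperature. Cultures at 0.3% parasitemia and 2.5% hematocrit were first exposed to compound for 72 h at 37 C; signals were normalised to artemisinin (0.29 uM) and vehicle wells.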
# [5] = qHTS profiling of the MIPE4 collection as inhibitors of Plasmodium falciparum (DD2) proliferation (AID 743345; call rule not given here); settings: P. falciparum Dd2 in erythrocytes, SYBR Green DNA, 72 h; at 28.5 µM (top of the series)
# Excerpt: (§2) Plasmodium falciparum is a virulent malarial parasite that kills 1-2 million people worldwide each year. Transmitted by mosquitoes, the sporozoite form of the parasite enters the blood stream to infect hepatocytes, where they become merozoites that infect red blood cells (erythrocytes). Within erythrocytes, merozoites begin a […] cycle of growth and division, after which the parasite is released to infect new red blood cells. Gametocytes, which form within erythrocytes as well, circulate in the bloodstream and are ingested by the mosquito, thereby completing the life cycle. To profile malarial isolates for differential chemical responses and to identify inhibitors of malarial growth, an assay that measures P. falciparum growth and replication within erythrocytes was employed. […] Because mature erythrocytes lack DNA, only Plasmodium-derived DNA is detected.
# (§3) The SYBR Green viability assay was adapted from a method described previously (Plouffe et al., 2008). […] The following morning, fluorescence intensity at 485(14) nm excitation and 535(25) nm emission wavelengths was measured on an EnVision (Perkin Elmer) plate reader. Plate reads were normalized relative to the control inhibitor (0.29 uM artemisinin) and vehicle (DMSO) wells present on each plate and then corrected by an algorithm using vehicle-only control plates at the beginning and end of the compound plate stack.
# [6] = qHTS profiling of the MIPE4 collection as inhibitors of Plasmodium falciparum (DD2) proliferation (Rep 2) (AID 743346; call rule not given here); settings: P. falciparum Dd2 in erythrocytes, SYBR Green DNA, 72 h; at 28.5 µM (top of the series)
# Procedure, shortened: as §1
# [7] = qHTS profiling of the MIPE4 collection as inhibitors of Plasmodium falciparum (HB3) proliferation (AID 743347; call rule not given here); settings: P. falciparum HB3 in erythrocytes, SYBR Green DNA, 72 h; at 28.5 µM (top of the series)
# Excerpt: as §2, §3
structure (smiles),measurement,setting,value
c1ccc2c(CC3=NCCN3)cccc2c1,outcome,[1],inactive
same,Potency,[2],inactive
same,outcome,[3],inactive
[Cl][In]([Cl])[Cl],outcome,[1],inactive
same,Potency,[2],inactive
same,outcome,[3],inactive
O=Cc1ccccc1C=O,outcome,[1],inactive
same,Potency,[2],inactive
same,outcome,[3],inactive
Cn1c(=O)c2c(ncn2CC2OCCO2)n(C)c1=O,outcome,[1],inactive
same,Potency,[2],inactive
same,outcome,[3],inactive
CSc1ccc2c(c1)C(N1CCN(C)CC1)Cc1ccccc1S2 (stereo unspecified),outcome,[1],inactive
same,Potency,[2],inactive
same,outcome,[3],inactive
OCC(O)CN1CCN(c2ccccc2)CC1 (stereo unspecified),outcome,[1],inactive
same,Potency,[2],inactive
same,outcome,[3],inactive
NC1[C@H]2CN(c3nc4c(cc3F)c(=O)c(C(=O)O)cn4-c3ccc(F)cc3F)C[C@@H]12 (stereo partly specified),outcome,[1],inactive
same,outcome,[3],inactive
CC1CC(OC(=O)C(O)c2ccccc2)CC(C)(C)N1C (stereo unspecified),outcome,[1],inactive
same,Potency,[2],inactive
same,outcome,[3],inactive
CC1(C)S[C@@H]2[C@H](NC(=O)Cc3ccccc3)C(=O)N2[C@H]1C(=O)O (tested in a mixture with another compound),outcome,[1],inactive
same,Potency,[2],inactive
same,outcome,[3],inactive
CC1=C(C/C=C(\C)CCC[C@H](C)CCC[C@H](C)CCCC(C)C)C(=O)c2ccccc2C1=O,outcome,[1],inactive
same,Potency,[2],inactive
same,outcome,[3],inactive
CN1CCCCC1CCN1c2ccccc2Sc2ccc(S(C)=O)cc21 (stereo unspecified),outcome,[1],inactive
same,Potency,[2],inactive
same,outcome,[3],inactive
Nc1ccc(S(=O)(=O)Nc2ccccc2)cc1,outcome,[1],inactive
same,Potency,[2],inactive
same,outcome,[3],inactive
CSc1ccc2c(c1)N(CCC1CCCCN1C)c1ccccc1S2 (stereo unspecified),"parasite growth, % of DMSO control",[4],12.9%
same,"parasite growth remaining, % of DMSO control (lower = more inhibition)",[5],10.4%
same,"parasite growth, % of control (lower = inhibition)",[6],30.8%
same,"growth, % of control",[7],4.65%
same,outcome,[1],inactive
same,outcome,[3],inactive
CC(=O)CCC(=O)O,outcome,[1],inactive
same,Potency,[2],inactive
same,outcome,[3],inactive
O=C(O)CC(O)C(=O)O (stereo unspecified),outcome,[1],inactive
same,Potency,[2],inactive
same,outcome,[3],inactive
NCC(=O)CCC(=O)O,outcome,[1],inactive
same,Potency,[2],inactive
same,outcome,[3],inactive
O=C(O)CN1C(=O)c2cccc3cccc(c23)C1=O,outcome,[1],inactive
same,Potency,[2],inactive
same,outcome,[3],inactive
COC(=O)C1=C(C)NC(C)=C(C(=O)OC)C1c1ccccc1[N+](=O)[O-],outcome,[1],inactive
same,Potency,[2],inactive
same,outcome,[3],inactive
